# Measurements taken from article PMC11062922 (Nature Chemical Biology, 2023).
# Where two headings read alike, the source gives them in different places.
# Tests used:
# Set-up in all cases: species or system human, MV4-11 + K-562 + COLO205 + SK-N-BE2 + OVCAR-8
# [1] = tested on: AXL; conditions: read-out: apparent Kd, n = 1
# [2] = tested on: CSK; conditions: read-out: apparent Kd, n = 1
# [3] = tested on: EPHA1; conditions: read-out: apparent Kd, n = 1
# [4] = tested on: EPHB3; conditions: read-out: apparent Kd, n = 1
# [5] = tested on: FYN; conditions: read-out: apparent Kd, n = 1
# [6] = tested on: LYN; conditions: read-out: apparent Kd, n = 1
# [7] = tested on: PIK3CG; conditions: read-out: apparent Kd, n = 1
# [8] = tested on: RIPK2; conditions: read-out: apparent Kd, n = 1
# [9] = tested on: ULK1; conditions: read-out: apparent Kd, n = 1
# [10] = tested on: PRKG1; conditions: read-out: apparent Kd, n = 1
# [11] = tested on: TGFBR2; conditions: read-out: apparent Kd; compound concentrations:100 nM and 1000 nM (sheet 'Samples'); n = 1
# [12] = tested on: CDC42BPG; conditions: read-out: apparent Kd; compound concentrations: 100 nM and 1000 nM (sheet 'Samples'), CATDS: 6.3279699360334701E-2; n = 1
# [13] = tested on: PDGFRB; conditions: read-out: apparent Kd; compound concentrations: 100 nM and 1000 nM (sheet 'Samples'), CATDS: 3.4568718881872497E-2; n = 1
# [14] = tested on: ROCK1; conditions: read-out: apparent Kd; compound concentrations:100 nM and 1000 nM (sheet 'Samples'); n = 1
# [15] = tested on: MTOR; conditions: read-out: apparent Kd; compound concentrations:100 nM and 1000 nM (sheet 'Samples'); n = 1
# [16] = compound concentrations:100 nM and 1000 nM (sheet 'Samples')
smiles,measurement,setting,value
O=C1N=C(NCCc2ccc(Cl)cc2)S/C1=C\c1ccc2ncccc2c1 [RO4498479-000],potency estimated from few doses,"[1]; compound concentrations: 100 nM and 1000 nM (sheet 'Samples'), CATDS: 1.04698651204191E-2",500 nM
same,potency estimated from few doses,"[2]; compound concentrations: 100 nM and 1000 nM (sheet 'Samples'), CATDS: 1.24616497834408E-2",349 nM
same,potency estimated from few doses,"[3]; compound concentrations: 100 nM and 1000 nM (sheet 'Samples'), CATDS: 1.45728088711572E-2",262 nM
same,potency estimated from few doses,"[4]; compound concentrations: 100 nM and 1000 nM (sheet 'Samples'), CATDS: 7.7760925850710602E-3",1110 nM
same,potency estimated from few doses,"[5]; compound concentrations: 100 nM and 1000 nM (sheet 'Samples'), CATDS: 1.0262385049400099E-2",523 nM
same,potency estimated from few doses,"[6]; compound concentrations: 100 nM and 1000 nM (sheet 'Samples'), CATDS: 9.5944426584782493E-3",613 nM
same,potency estimated from few doses,"[7]; compound concentrations: 100 nM and 1000 nM (sheet 'Samples'), CATDS: 8.5012457956318496E-3",843 nM
same,potency estimated from few doses,"[8]; compound concentrations: 100 nM and 1000 nM (sheet 'Samples'), CATDS: 1.0901360132345101E-2",458 nM
same,potency estimated from few doses,"[9]; compound concentrations: 100 nM and 1000 nM (sheet 'Samples'), CATDS: 1.00048929217101E-2",555 nM
CCn1c(-c2nonc2N)nc2c(C#CC(C)(C)O)nc(OCCN)cc21.CCn1c(-c2nonc2N)nc2c(C#CC(C)(C)O)nc(OCCN)cc21.Cl.Cl [GSK902056A],potency estimated from few doses,[10]; [16],1230 nM
Cl.NCc1ccc(-c2nc(-c3ccc(Cl)c(O)c3)c(-c3ccncc3)[nH]2)cc1 [SB-476429-A],potency estimated from few doses,[8]; [16],22.7 nM
same,potency estimated from few doses,[11],1200 nM
CCn1c(-c2nonc2N)nc2c(-c3ccccc3)ncc(OCCCN)c21.CCn1c(-c2nonc2N)nc2c(-c3ccccc3)ncc(OCCCN)c21.O=C(O)C(F)(F)F.O=C(O)C(F)(F)F [GSK260205A],potency estimated from few doses,[12],187 nM
same,potency estimated from few doses,[13],808 nM
Cl.Cl.NCC(C(=O)Nc1cc(Br)c(-c2ccnc3[nH]ccc23)s1)c1ccccc1.NCC(C(=O)Nc1cc(Br)c(-c2ccnc3[nH]ccc23)s1)c1ccccc1 (stereo not drawn) [GSK1269851A],potency estimated from few doses,[1]; [16],1610 nM
same,potency estimated from few doses,[2]; [16],674 nM
same,potency estimated from few doses,[3]; [16],516 nM
same,potency estimated from few doses,[4]; [16],1180 nM
same,potency estimated from few doses,[5]; [16],680 nM
same,potency estimated from few doses,[6]; [16],586 nM
same,potency estimated from few doses,[14],894 nM
same,potency estimated from few doses,[9]; [16],705 nM
CCn1c(-c2nonc2N)nc2c(C#CC(C)(C)O)nc(OC[C@@H](N)c3ccccc3)cc21 [GSK938890A],potency estimated from few doses,"[10]; compound concentrations: 100 nM and 1000 nM (sheet 'Samples'), CATDS: 5.6529109044468798E-2",866 nM
CN1C[C@@H]2Cn3c(c(C4=C(c5cn(C)c6ccccc56)C(=O)NC4=O)c4ccccc43)C[C@H]2C1.Cl [RO0320234-001],potency estimated from few doses,[1]; [16],1340 nM
same,potency estimated from few doses,[2]; [16],552 nM
same,potency estimated from few doses,[3]; [16],368 nM
same,potency estimated from few doses,[4]; [16],1030 nM
same,potency estimated from few doses,[5]; [16],209 nM
same,potency estimated from few doses,[6]; [16],158 nM
same,potency estimated from few doses,[15],186 nM
same,potency estimated from few doses,[7]; [16],1400 nM
same,potency estimated from few doses,[8]; [16],407 nM
same,potency estimated from few doses,[9]; [16],768 nM
